Laboratory results reported in PubChem BioAssay (NCI).
The panel holds about 83,000 compounds, 20% with a hit somewhere; the sample as a whole holds those more often.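 Single-concentration screen, 48 h exposure, 96-well plates. Endpoint: percent growth. Below 10 = active.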 Values without a mark were called inactive. Calls of active or inactive are those of the source.

Each compound was assayed on NCI-H460 lung (assay: NCI-60 one-dose screen, 48 h (100 = growth as untreated, 0 = no growth, -100 = all killed)). Conditions: 10 µM unless noted.

Structure (SMILES)	growth
Clc1cccc(Cl)c1Nc1ccc2nnc(-c3ccncc3)n2n1	106%
CC(C)(C)[Si](C)(C)OC1[C@@H](CNC(=O)NC(=O)CCl)O[C@@H](n2cnc3c(N)ncnc32)[C@H]1O[Si](C)(C)C(C)(C)C (stereo not given in full)	-82.4% (active)
CC(=O)Nc1ccc(Sc2ccc([N+](=O)[O-])o2)cc1	46.9%
CC(C)(C)[Si](C)(C)OC1[C@@H](COC(=O)NC(=O)CCl)O[C@@H](n2cnc3c(N)ncnc32)[C@H]1O[Si](C)(C)C(C)(C)C (stereo not given in full)	64.6%
COc1ncnc2c1ncn2C/C(Br)=C(\Br)CCl	-40.7% (active)
O=C1c2ccccc2C(=O)c2c(Nc3ccc(CCO)cc3)ccc(O)c21	56%
COc1ccccc1CNCCCCCCCCCCCCN1C(=O)c2ccc3c4c(ccc(c24)C1=O)C(=O)N(CCCCCCCCCCCCNCc1ccccc1OC)C3=O	35.5%
CC(=O)c1cc(C)c(OC(=O)c2ccccc2)c(C)c1	106%
COC(=O)/C=C1/CCC2C3CCC4=CC(=O)C(Br)CC4(C)C3C(=O)CC12C (stereo not given)	59.3%
O=c1[nH]c(-c2ccccn2)nc2sc3c(c12)CCCCCC3	15.9%
CC(C)OC1=C(Cl)C(=O)c2ccccc2C1=O	103%
CCCCCn1c(=N)n(CC(O)COc2cccc(C)c2)c2ccccc21 (stereo not given)	0.388% (active)
CC1SC(c2cccc(Oc3ccccc3)c2)N(CCc2cccs2)C1=O (stereo not given)	-64.2% (active)
CC(C)(C)[Si](C)(C)OC1[C@@H](COC(N)=O)O[C@@H](n2cnc3c(N)ncnc32)[C@H]1O[Si](C)(C)C(C)(C)C (stereo not given in full)	83.9%
COc1ccc(-c2csc3c2-n2cccc2C3=O)cc1O	1.57% (active)
O=c1[nH]c(-c2ccncc2)nc2sc3c(c12)CCCCCC3	30.4%
COc1ccc(-n2c(SCc3cc(OC)c(OC)c(OC)c3)nc3ccc(C)cc3c2=O)c(OC)c1	4.59% (active)
O=C1NC(=O)C(CSc2ccccc2)(c2ccccc2)N1 (stereo not given)	118%
Fc1ccccc1Nc1ccc2nnc(-c3ccncc3)n2n1	103%
CC(C)(C)[Si](C)(C)OC1[C@@H](O[Si](C)(C)C(C)(C)C)[C@@H](CNC(=O)NC(=O)C(F)(F)F)O[C@H]1n1cnc2c(NC(=O)Nc3ccccc3)ncnc21 (stereo not given in full)	36.1%

Structure (SMILES)	growth
Cc1ccc(N=c2nc3sc4c(C)ccc(C)c4n3c(N)c2C#N)cc1	105%
COCCOC1=C(Cl)C(=O)c2ccccc2C1=O	14.3%
CCOC(=O)C1=C(C)N2C(=NC3=C(CCCC/C3=C\c3ccccc3)C2c2ccccc2)S1 (stereo not given)	99.1%
CCN1CCN(C(=S)SCC(=O)Nc2nc3ccc(OC)cc3s2)CC1	113%
Oc1ccccc1/C=N/Nc1nc2ccccc2s1	15.7%
CC(=O)Nc1ccccc1-c1n[nH]c(=O)[nH]c1=O	104%
Oc1ccc2ccccc2c1C1NN=C(c2ccccc2)S1 (stereo not given)	-27.8% (active)
O=c1c2c(=NCCN3CCCC3)cc3c(=O)n(CCCN4CCOCC4)c(=O)c4ccc(c(O)n1CCCN1CCOCC1)c2c4-3	-8.16% (active)
COc1ccccc1-n1c(SCc2cc(OC)c(OC)c(OC)c2)nc2ccc(Cl)cc2c1=O	10.8%
Nc1c(Br)cc(Br)cc1-c1n[nH]c(=O)[nH]c1=O	102%
O=C1C(OCCOc2ccccc2)=C(OCCOc2ccccc2)C(=O)c2ccccc21	-26% (active)
O=c1nc(NO)[nH]c(=O)n1Cc1ccccc1	109%
COc1ccc(-c2nc3sc(C)nn3c2-c2nc3cc(C)c(C)cc3[nH]2)cc1	99.9%
Cc1ccc2nc(NC(=O)CSC(=S)N3CCN(C)CC3)sc2c1	106%
CC[Si](CC)(CC)OC1[C@@H](O[Si](CC)(CC)CC)[C@@H](CNC(=O)NC)O[C@H]1n1cnc2c(NC(=O)Nc3ccccc3)ncnc21 (stereo not given in full)	24.8%
COc1ccc(C2SC(C)C(=O)N2CCc2cccs2)cc1OC (stereo not given)	90.3%
Cc1cc(=O)[nH]n1-c1cc(Cl)ccc1N	113%
c1ccc2cc(Cn3c(-c4ccc5ccccc5c4)[n+](Cc4ccc5ccccc5c4)c4ccccc43)ccc2c1	-81.7% (active)
COc1cc2nc(SCc3cc(OC)c(OC)c(OC)c3)n(-c3ccccc3OC)c(=O)c2cc1OC	83.4%

What follows are compounds tested on HOP-92 NSCLC in the same assay as above. Conditions: 10 µM unless noted.

Structure (SMILES)	growth
CC(C)(C)[Si](C)(C)OC1[C@@H](CNC(=O)NC(=O)CCl)O[C@@H](n2cnc3c(N)ncnc32)[C@H]1O[Si](C)(C)C(C)(C)C (stereo not given in full)	-79.2% (active)
CC(=O)Nc1ccc(Sc2ccc([N+](=O)[O-])o2)cc1	40.2%
CC(C)(C)[Si](C)(C)OC1[C@@H](COC(=O)NC(=O)CCl)O[C@@H](n2cnc3c(N)ncnc32)[C@H]1O[Si](C)(C)C(C)(C)C (stereo not given in full)	12.7%
CC(=O)c1cc(C)c(OC(=O)c2ccccc2)c(C)c1	96.1%
COC(=O)/C=C1/CCC2C3CCC4=CC(=O)C(Br)CC4(C)C3C(=O)CC12C (stereo not given)	76.6%
O=c1[nH]c(-c2ccccn2)nc2sc3c(c12)CCCCCC3	-2.86% (active)
CC(C)OC1=C(Cl)C(=O)c2ccccc2C1=O	99.8%
CCCCCn1c(=N)n(CC(O)COc2cccc(C)c2)c2ccccc21 (stereo not given)	-10.9% (active)
CC(C)(C)[Si](C)(C)OC1[C@@H](COC(N)=O)O[C@@H](n2cnc3c(N)ncnc32)[C@H]1O[Si](C)(C)C(C)(C)C (stereo not given in full)	55.3%
O=c1[nH]c(-c2ccncc2)nc2sc3c(c12)CCCCCC3	-25.1% (active)
COc1ccc(-n2c(SCc3cc(OC)c(OC)c(OC)c3)nc3ccc(C)cc3c2=O)c(OC)c1	22.7%
O=C1NC(=O)C(CSc2ccccc2)(c2ccccc2)N1 (stereo not given)	90.8%
CC(C)(C)[Si](C)(C)OC1[C@@H](O[Si](C)(C)C(C)(C)C)[C@@H](CNC(=O)NC(=O)C(F)(F)F)O[C@H]1n1cnc2c(NC(=O)Nc3ccccc3)ncnc21 (stereo not given in full)	-11.4% (active)
Cc1ccc(N=c2nc3sc4c(C)ccc(C)c4n3c(N)c2C#N)cc1	76.6%
COCCOC1=C(Cl)C(=O)c2ccccc2C1=O	-17.3% (active)
CCOC(=O)C1=C(C)N2C(=NC3=C(CCCC/C3=C\c3ccccc3)C2c2ccccc2)S1 (stereo not given)	-2.46% (active)

Structure (SMILES)	growth
CCN1CCN(C(=S)SCC(=O)Nc2nc3ccc(OC)cc3s2)CC1	83.8%
Oc1ccccc1/C=N/Nc1nc2ccccc2s1	44.5%
CC(=O)Nc1ccccc1-c1n[nH]c(=O)[nH]c1=O	-10.8% (active)
Oc1ccc2ccccc2c1C1NN=C(c2ccccc2)S1 (stereo not given)	42.8%
O=c1c2c(=NCCN3CCCC3)cc3c(=O)n(CCCN4CCOCC4)c(=O)c4ccc(c(O)n1CCCN1CCOCC1)c2c4-3	-4.88% (active)
COc1ccccc1-n1c(SCc2cc(OC)c(OC)c(OC)c2)nc2ccc(Cl)cc2c1=O	42.9%
Nc1c(Br)cc(Br)cc1-c1n[nH]c(=O)[nH]c1=O	54.6%
O=C1C(OCCOc2ccccc2)=C(OCCOc2ccccc2)C(=O)c2ccccc21	102%
O=c1nc(NO)[nH]c(=O)n1Cc1ccccc1	-3.57% (active)
COc1ccc(-c2nc3sc(C)nn3c2-c2nc3cc(C)c(C)cc3[nH]2)cc1	87.9%
Cc1ccc2nc(NC(=O)CSC(=S)N3CCN(C)CC3)sc2c1	94.5%
CC[Si](CC)(CC)OC1[C@@H](O[Si](CC)(CC)CC)[C@@H](CNC(=O)NC)O[C@H]1n1cnc2c(NC(=O)Nc3ccccc3)ncnc21 (stereo not given in full)	67.2%
Cc1cc(=O)[nH]n1-c1cc(Cl)ccc1N	114%
c1ccc2cc(Cn3c(-c4ccc5ccccc5c4)[n+](Cc4ccc5ccccc5c4)c4ccccc43)ccc2c1	-60.3% (active)
COc1cc2nc(SCc3cc(OC)c(OC)c(OC)c3)n(-c3ccccc3OC)c(=O)c2cc1OC	65.8%
